In the library only some 7.2% were active in any assay of this set; here they are far more common.
SNCA viab count: GF-AFC viability counterscreen for inhibitors of alpha-synuclein gene (SNCA) expression; AID 1671193, 2021; Potency, µM (doses to about 57.1 µM), hits mostly cytotoxic; HEK-293-SNCA-luc viability, GF-AFC fluorescence, 24 h; 0.12% of 150,000 active; also: nearly all actives have a fitted effect of over 30% in size
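HEK-293-SNCA-luc cells (1500/well) plated 24 h, then exposed 24 h to a dilution series; GF-AFC added 30 min at 37C, fluorescence 405/540 nm; normalised to medium-only and DMSO wells, Hill fit.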
HEK cytotox: Cytotoxic Profiling in HEK 293 Cell Line of Diverse Libraries Using Quantitative High-Throughput Screening. Potency, µM (titrated, usually from 115 µM), hits mostly inhibitors. AID 1345083, 2018. 6.6% of 94,000 active. HEK 293 viability, ATP luminescence (CellTiter-Glo), 48-72 h; also: nearly all actives have a fitted effect of over 60% in size
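Pintool-delivered compounds were incubated with HEK 293 cells (250 cells/well) at 37 degree Celsius for 48 or 72 hr. ATP-dependent luminescence (CellTiter-Glo) then reported remaining viable cells.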
Luciferase inh: Firefly luciferase inhibition profiling of diverse chemical library using quantitative high-throughput screening. Luciferin 4-monooxygenase (Photinus pyralis), P08659. purified P. pyralis luciferase, luminescence, biochemical. Potency, µM (doses to about 115 µM), actives largely listed as inhibitors. 2.5% of 76,000 active; also: nearly all actives have a fitted effect of over 65% in size
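Cell-free enzyme assay, 10nM P. pyralis luciferase, luciferin and ATP each at 10uM. Inhibition profiled over a 6-point titration, read as luminescence.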
NPR1 antag: Natriuretic polypeptide receptor (hNpr1) antagonism - Primary qHTS | Atrial natriuretic peptide receptor 1 (Homo sapiens), P16066 | HEK293 hNpr1 GloSensor cGMP, ANP-stimulated luminescence | Potency, µM (titrated, usually from 46.3 µM), usual class: inhibitors | 1.6% of 76,000 active; calls by dose curve; also: nearly all actives have a fitted effect of over 60% in size
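HEK293 cells stably expressing human Npr1 and cGMP GloSensor pGS-40F, loaded 2 h with 2% GloSensor reagent, given compound 30 min at room temperature. Luminescence read before and 20 min after 0.1 nM hNppA.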
SNCA expr inhib: Primary qHTS assay for inhibitors of alpha-synuclein gene (SNCA) expression; Potency, µM (highest dose often 57.2 µM), hits mostly inhibitors; 0.17% of 140,000 active; HEK-293 SNCA-luciferase knock-in, luminescence, 24 h; also: nearly all actives have a fitted effect of over 45% in size
3T3 cytotox: Cytotoxic Profiling in NIH 3T3 Cell Line of Diverse Libraries Using Quantitative High-Throughput Screening; NIH 3T3 viability, CellTiter-Glo ATP luminescence, 48-72 h; Potency, µM (titrated, usually from 96.7 µM), usual class: inhibitors; 4.3% of 94,000 active; AID 1345082, 2018; also: nearly all actives have a fitted effect of over 55% in size
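NIH 3T3 cells at 400 cells/well received 23 nL of compound by pintool and were incubated 48 or 72 h at 37 °C. Viability was read as ATP-coupled CellTiter-Glo luminescence.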
NPR1 antag cnf: Natriuretic polypeptide receptor (hNpr1) antagonism - Confirmation. shares compounds with NPR1 antag. HEK293 hNpr1 cGMP GloSensor luminescence, ANP-stimulated. Potency, µM (series often up to 57.6 µM), hits mostly inhibitors. 76% of 1,400 active. AID 1347044, 2019; calls by dose curve; also: nearly all actives have a fitted effect of over 70% in size
Npr2 selectivity: Natriuretic polypeptide receptor (hNpr2) antagonism - Subtype selectivity assay | shares compounds with NPR1 antag | HEK293 hNpr2 GloSensor cGMP luminescence, CNP-stimulated | 67% of 1,400 active | Potency, µM (highest dose often 57.6 µM), hits mostly inhibitors; calls by dose curve; also: nearly all actives have a fitted effect of over 70% in size
Target sequence (P20594 whole entry, looked up): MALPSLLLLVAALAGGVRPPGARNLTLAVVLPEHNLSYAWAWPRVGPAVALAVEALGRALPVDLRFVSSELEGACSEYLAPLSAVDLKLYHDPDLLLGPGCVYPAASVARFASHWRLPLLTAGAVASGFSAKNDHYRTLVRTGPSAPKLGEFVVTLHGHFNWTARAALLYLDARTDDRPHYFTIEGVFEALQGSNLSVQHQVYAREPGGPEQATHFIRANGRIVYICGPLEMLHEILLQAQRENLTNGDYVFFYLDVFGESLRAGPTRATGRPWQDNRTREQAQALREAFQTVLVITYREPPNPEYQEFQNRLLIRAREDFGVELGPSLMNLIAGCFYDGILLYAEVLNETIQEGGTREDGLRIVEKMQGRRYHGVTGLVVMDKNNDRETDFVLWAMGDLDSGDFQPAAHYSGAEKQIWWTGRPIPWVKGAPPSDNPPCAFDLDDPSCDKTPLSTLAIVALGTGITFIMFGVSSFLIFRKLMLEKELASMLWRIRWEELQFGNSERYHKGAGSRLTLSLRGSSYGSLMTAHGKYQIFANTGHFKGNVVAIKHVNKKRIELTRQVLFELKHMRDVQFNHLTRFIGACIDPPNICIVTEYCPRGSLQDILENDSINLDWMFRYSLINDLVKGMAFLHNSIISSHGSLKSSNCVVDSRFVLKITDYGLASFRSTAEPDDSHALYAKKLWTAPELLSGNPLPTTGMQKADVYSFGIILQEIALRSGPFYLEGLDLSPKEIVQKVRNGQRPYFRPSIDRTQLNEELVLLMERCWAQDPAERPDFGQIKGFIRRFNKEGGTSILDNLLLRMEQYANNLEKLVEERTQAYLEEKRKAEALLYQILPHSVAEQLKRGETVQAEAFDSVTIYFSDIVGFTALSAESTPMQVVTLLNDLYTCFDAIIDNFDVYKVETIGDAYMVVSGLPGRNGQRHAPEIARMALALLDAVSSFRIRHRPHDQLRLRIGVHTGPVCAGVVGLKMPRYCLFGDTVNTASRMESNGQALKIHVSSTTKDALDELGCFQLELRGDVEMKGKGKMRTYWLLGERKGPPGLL
FLuc counter: Natriuretic polypeptide receptor (hNpr1) antagonism - Confirmation firefly luciferase (FLuc) inhibition counterscreen; 0.7% of 1,400 active; purified FLuc enzyme, luminescence, Km substrate; Potency, µM (series often up to 57.6 µM), most hits filed as inhibitors; shares compounds with NPR1 antag
GloSensor cGMP: Natriuretic polypeptide receptor (hNpr1) antagonism - Counterscreen GloSensor control cell line | shares compounds with NPR1 antag | HEK293 GloSensor cGMP, SNP-stimulated, luminescence | Potency, µM (top dose mostly 57.6 µM), actives largely listed as inhibitors | 69% of 1,400 active | AID 1347051, 2019; calls by dose curve; also: nearly all actives have a fitted effect of over 70% in size
Each line names hits and unclear results; the compound was inactive in the other large screens (follow-up assays come after a bar, where shown). Unless noted, calls follow the shape of the dose curve; as a rule, active = well fitted curve in the direction sought with a large enough effect; inconclusive = small, poorly fitted or top-dose-only effect, or another doubt; inactive = no such curve, though single readings can be large; an effect the other way counts as inactive or inconclusive.

Cc1ccccc1C(=O)N1CCC(Cc2nc(-c3ccccc3)no2)CC1	HEK cytotox inconclusive, NPR1 antag 8.91µM, 3T3 cytotox inconclusive | NPR1 antag cnf 10.9µM | Npr2 selectivity 17.2µM | FLuc counter inactive | GloSensor cGMP 10.9µM
O=c1[nH]c(C2CCCN(Cc3ccc(-c4cccs4)cc3)C2)nc2ccc(F)cc12 (configuration not stated)	HEK cytotox 39.8µM, NPR1 antag 15.8µM, SNCA expr inhib inconclusive, 3T3 cytotox inconclusive | NPR1 antag cnf 24.3µM | Npr2 selectivity 27.3µM | FLuc counter inactive | GloSensor cGMP 30.6µM
CCc1noc(CC2CCOC3(CCN(S(=O)(=O)c4ccc(F)c(F)c4)CC3)C2)n1 (configuration not stated)	HEK cytotox 79µM, NPR1 antag 10µM, 3T3 cytotox inconclusive | NPR1 antag cnf 22µM | Npr2 selectivity inconclusive | FLuc counter inactive | GloSensor cGMP inconclusive
COc1ccc(-c2noc(CC3CCN(C(=O)C4(c5ccc(OC)cc5)CC4)CC3)n2)cc1	HEK cytotox inconclusive, NPR1 antag 1.41µM, 3T3 cytotox inconclusive | NPR1 antag cnf 2.73µM | Npr2 selectivity 3.43µM | FLuc counter inactive | GloSensor cGMP 3.06µM
CN(Cc1cccnc1)c1nc2c(c(=O)[nH]1)CCN(Cc1ccc(Cl)cc1F)CC2	HEK cytotox inconclusive, NPR1 antag 11.2µM, 3T3 cytotox inconclusive | NPR1 antag cnf 15.3µM | Npr2 selectivity 17.2µM | FLuc counter inactive | GloSensor cGMP 9.68µM
COc1ccc(CC(=O)N2[C@@H](c3ccccc3)[C@@H](C(=O)O)C[C@]23CCCCN(C)C3=O)cc1	3T3 cytotox inconclusive (no result: SNCA viab count, Luciferase inh, NPR1 antag, SNCA expr inhib)
O=C(C1CCN(c2nccc(Nc3ccccc3F)n2)CC1)N1CCCCC1	HEK cytotox inconclusive, 3T3 cytotox inconclusive (no result: Luciferase inh, NPR1 antag)
COCCN1C(=O)[C@@H]2C[C@@H](CN2C2CCCC2)Oc2ccccc21	HEK cytotox inconclusive
O=C1CCN(C(=O)[C@@H](Cc2ccccc2)NS(=O)(=O)c2ccc3c(c2)CCC3)CCOCCN1	none
COc1ccc(OC)c(CN2CCCn3nc(C)c(-c4ccccc4OCc4ccccc4)c32)c1	SNCA viab count 3.98µM, HEK cytotox 11.2µM, NPR1 antag 7.08µM, SNCA expr inhib inconclusive, 3T3 cytotox 8.91µM | NPR1 antag cnf 13.7µM | Npr2 selectivity 19.3µM | FLuc counter inactive | GloSensor cGMP 12.2µM
Cc1noc(-c2ccccc2OC2CCNC2)n1 (configuration not stated)	none
Cc1cc(C)n(CC(=O)N2CCC3(CC2)CC(CN2CCOCC2)N(C)C3)n1 (configuration not stated)	none (no result: Luciferase inh, NPR1 antag)
